{"source": "PubChem BioAssay AID1347076", "about": "(National Center for Advancing Translational Sciences (NCATS), 2019)", "note": "The campaign covered roughly 400,000 compounds. About 13,000 (3.2%) were called active. Roughly 18% stayed inconclusive and do not appear here. What follows is part of a selection rich in actives, with near analogues and random picks from the rest. A number with no mark means an inactive call. Calls follow the shape of the dose curve; as a rule, active = well fitted cell-killing curve with a large enough effect; inconclusive = small, poorly fitted or top-dose-only effect, or effect the other way; inactive = flat fitted curve, though single readings scatter. % is scaled to controls: 0 for no effect and ±100 for the full control effect; potency is read from the fitted curve at half-maximal effect."}
{"experiment": "qHTS assay for MDR1-selective chemotherapeutics: Primary screen using the drug-selected MDR subline cells KB-V1; also: nearly all actives have a fitted effect of over 60% in size", "conditions": "KB-V1 MDR cells viability, CellTiter-Glo, 72 h; series mostly up to 46.1 µM; activity change, negative = cytotoxicity: at the top concentration", "method_in_brief": "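Readout: CellTiter-Glo luminescence, 10 min after addition. Cells: KB-V1 MDR subline, 72 h at 37 degrees C with compound. Analysis: corrected, normalized data fitted to concentration-effect curves.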", "units": {"activity change, negative = cytotoxicity": "%"}}
{"smiles": "CN(Cc1cncn1C)c1ncnc2ccc(-c3ccc4c(c3)OCO4)cc12", "activity change, negative = cytotoxicity": 0}
{"smiles": "CCC(C)NC(=O)c1ccccc1NC(=O)c1ccccc1N(C)S(C)(=O)=O", "note": "(stereo not drawn)", "activity change, negative = cytotoxicity": 0}
{"smiles": "Nc1ccc(C(=O)N2CCN(S(=O)(=O)c3ccc(Cl)cc3)CC2)cc1[N+](=O)[O-]", "activity change, negative = cytotoxicity": -19.1}
{"smiles": "COC(=O)c1ccc2c(c1)S(=O)(=O)NC2C", "note": "(stereo not drawn)", "activity change, negative = cytotoxicity": 35.1}
{"smiles": "CCc1ccc(Sc2cc(C(=O)NCCCOC(C)C)c3ccccc3n2)cc1", "activity change, negative = cytotoxicity": -5.59}
{"smiles": "CC(=O)NC(c1ccccc1)c1nc(-c2ccccc2C)cs1", "note": "(stereo not drawn)", "activity change, negative = cytotoxicity": 5.09}
{"smiles": "CC(=O)N1C[C@@H](CO)[C@@H](N(C)C(=O)c2ccco2)C[C@H]1c1ccccc1", "activity change, negative = cytotoxicity": 12.2}
{"smiles": "CCn1c(=O)c(=O)n(CC)c2cc(N3CCCCC3)c(NC(=O)c3cccc(F)c3)cc21", "activity change, negative = cytotoxicity": -3.16}
{"smiles": "Cc1ccccc1NC(=O)Cn1c(=O)n(CC2CCC(C(=O)NCCc3ccccc3)CC2)c(=O)c2ccccc21", "note": "(stereo not drawn)", "activity change, negative = cytotoxicity": -5.31}
{"smiles": "O=C1NC(Cc2ccccc2)c2nc3ccc(Br)cc3c(=O)n2-c2cc3ccccc3cc21", "note": "(stereo not drawn)", "activity change, negative = cytotoxicity": -22.4}
{"smiles": "Cc1nn(-c2ccccc2)c(Cl)c1/C=C/C(=O)c1ccc(O)cc1", "Potency": "20.6 µM (active)"}
{"smiles": "CCOC(=O)c1c(-c2ccc(OC)cc2)oc2ccc(OCc3ccc(C(=O)OC)cc3)cc12", "activity change, negative = cytotoxicity": 1.92}
{"smiles": "CCOC(=O)C1C(c2ccc(O)cc2)NC(=O)NC1(O)C(F)(F)F", "note": "(stereo not drawn)", "activity change, negative = cytotoxicity": 18}
{"smiles": "Cc1cc2oc(=O)cc(CN(C)Cc3ccccc3)c2cc1Cl", "activity change, negative = cytotoxicity": 0.451}
{"smiles": "C[C@@H]1CN([C@@H](C)CO)S(=O)(=O)c2ccc(C#Cc3cccc(F)c3)cc2O[C@H]1CN(C)S(=O)(=O)c1cn(C)cn1", "activity change, negative = cytotoxicity": 9.43}
{"smiles": "O=C(Nc1cccc2cccnc12)c1ccc2sc([C@H]3C[C@H](O)[C@@H](CO)O3)nc2c1", "activity change, negative = cytotoxicity": 2.51}
{"smiles": "OC[C@@H]1CN(Cc2ccc(F)cc2)C[C@H](n2cnc3c(NC4CCCC4)ncnc32)O1", "activity change, negative = cytotoxicity": 0.456}
{"smiles": "CC(C)NC(=O)C1(C)CCCCCN1C(=O)c1ccc(-c2ccccc2)cc1", "note": "(stereo not drawn)", "activity change, negative = cytotoxicity": -1.14}
{"smiles": "O=[N+]([O-])c1cc(S(=O)(=O)N2CCCC2)ccc1NN=C1CCCC1", "Potency": "16.4 µM (active)"}
{"smiles": "COc1ccc(/C=C/C(=O)c2cc(Br)ccc(=O)c2O)cc1", "Potency": "14.6 µM (active)"}
{"smiles": "CCc1nn(CCCC(=O)NCc2ccccc2OC)c(=O)c2cc3occc3n12", "activity change, negative = cytotoxicity": -0.332}
{"smiles": "CC1(C(=O)NCc2ccccc2)CN(S(C)(=O)=O)CC(=O)N1CC(F)(F)F", "note": "(stereo not drawn)", "activity change, negative = cytotoxicity": 5.12}
{"smiles": "O=C(Nc1ccc(OCCO)cc1)c1csc([C@H]2C[C@H](O)[C@@H](CO)O2)n1", "activity change, negative = cytotoxicity": 4.16}
{"smiles": "Cc1c(C)c(C)c2[nH]c(=S)[nH]c2c1C", "Potency": "3.66 µM (active)"}
{"smiles": "CCOc1ncccc1C(=O)OCC(=O)N1c2ccccc2CC1C", "note": "(stereo not drawn)", "activity change, negative = cytotoxicity": 2.4}
{"smiles": "Oc1ccc(Br)cc1/C=N/Nc1ccccn1", "activity change, negative = cytotoxicity": 0.606}
{"smiles": "CC(=O)Nc1cc(-c2ccc(N3CCN(C)CC3)cc2)cn2c(-c3cccc(C(=O)N(C)C)c3)cnc12", "activity change, negative = cytotoxicity": 6.38}
{"smiles": "COC(=O)c1c(NC(=O)C2CC(C)=C(C)CC2C(=O)O)sc2c1CCCCC2", "note": "(stereo not drawn)", "activity change, negative = cytotoxicity": 7}
{"smiles": "CCOC(=O)C1C(=O)NC(N2CCN(c3ccccc3)CC2)=NC1c1ccco1", "note": "(stereo not drawn)", "activity change, negative = cytotoxicity": 6.85}
{"smiles": "Cc1occc1C(=O)Nc1nnc(C2CCCCC2)s1", "Potency": "16.4 µM (active)"}
{"smiles": "C=CC[n+]1c(-c2ccc(C)cc2)csc1NNC(=O)Nc1ccccc1", "Potency": "14.6 µM (active)"}
{"smiles": "Cc1ccc(C)c(S(=O)(=O)N2CCN(c3ncnc4sccc34)CC2)c1", "Potency": "7.31 µM (active)"}
{"smiles": "O=C1c2ccccc2NC(c2ccc(-c3cccc(Cl)c3)o2)N1O", "note": "(stereo not drawn)", "Potency": "4.61 µM (active)"}
{"smiles": "c1ccc(CNCc2ccc(CNCc3ccccc3)cc2)cc1", "activity change, negative = cytotoxicity": -14.3}
{"smiles": "COc1ccccc1CCNS(=O)(=O)c1cn(C)nc1C", "activity change, negative = cytotoxicity": 14.6}
{"smiles": "O=C(CNS(=O)(=O)c1ccccc1)N1CCN(C(=O)c2ccco2)CC1", "activity change, negative = cytotoxicity": 6.15}
{"smiles": "CCCc1c(-c2ccccc2F)ncn1Cc1ccccc1OC", "Potency": "20.6 µM (active)"}
{"smiles": "C[C@@H]1NC(=O)[C@@]2(C)[C@@H](c3ccccc3)[C@H]3COc4ccccc4[C@@H]3N2C1=O", "activity change, negative = cytotoxicity": 0}
{"smiles": "CC(C)(O)C#Cc1ccc(CNC[C@H]2O[C@@H](n3cnc4c(=O)[nH]c(N)nc43)[C@H](O)[C@@H]2O)s1", "activity change, negative = cytotoxicity": 8.09}
{"smiles": "COC(=O)CSc1nc2ccccc2c(=O)n1Cc1ccccc1", "activity change, negative = cytotoxicity": 10.7}
{"smiles": "CC1=C(C(=O)N2CCOCC2)CC(CC(=O)NCCN2CCOCC2)C(=O)N1CCC1=CCCCC1", "note": "(stereo not drawn)", "activity change, negative = cytotoxicity": 63.2}
{"smiles": "Cc1noc(C)c1S(=O)(=O)Nc1cc(C(F)(F)F)ccc1N1CCOCC1", "activity change, negative = cytotoxicity": -15.2}
{"smiles": "CC(NS(=O)(=O)c1ccc(Br)cc1)C(=O)NCC1CCCO1", "note": "(stereo not drawn)", "activity change, negative = cytotoxicity": 22.2}
{"smiles": "CC1C(=O)N(Cc2cn(Cc3ccco3)nn2)CCS(=O)(=O)N1Cc1ccc(-c2cccc(CO)c2)cc1", "note": "(stereo not drawn)", "activity change, negative = cytotoxicity": -6.01}
{"smiles": "CCOc1ccccc1CNC(=O)c1cnc2c(-c3ccc(OCC)c(OCC)c3)c(C)nn2c1C", "activity change, negative = cytotoxicity": 0.381}
{"smiles": "CC1=NN(C(=O)Cc2ccc(C)cc2)C(O)(c2cccnc2)C1", "note": "(stereo not drawn)", "activity change, negative = cytotoxicity": 0.391}
{"smiles": "COc1cc(NC(=O)C2=CC(c3ccc(C)cc3)=NS(=O)(=O)N2C)cc(OC)c1OC", "activity change, negative = cytotoxicity": 8}
{"smiles": "CN1CCn2cnc(C(=O)NCC(=O)OC(C)(C)C)c2C1=O", "activity change, negative = cytotoxicity": 15.1}
